For nine compounds, z-score and composite z-score results are on record in PubChem BioAssay.

Assay [1] can be described thus: A549 cell viability effects, profiling panel, calcein-AM fluorescence, 48 h, basal (AID 1162). Also: test concentration not given here. The settings on record: higher = more signal.
The nature of assay [2]: adipocyte viability effects, profiling panel, cell-based, 3T3-L1 adipocytes, calcein-AM fluorescence, 48 h, basal (AID 1163). Also: test concentration not given here. The settings on record: 3T3-L1 adipocytes viability, higher = more signal.
A short description of assay [3]: HepG2 cell viability effects, profiling panel, calcein-AM fluorescence, 48 h, basal (AID 1164). Also: test concentration not given here. Conditions: higher = more signal.
Assay [4] in a line: MM1S cell viability effects, profiling panel, calcein-AM fluorescence, 48 h, basal (AID 1165).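 Also: viability of MM1S multiple myeloma cells under basal unstimulated conditions; test concentration not given here.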 Conditions: higher = more signal.
Assay [5] in a line: basal RPMI8226 viability, no added stimulus, profiling panel, cell-based, calcein-AM fluorescence, 48 h, PK04 Diversity Set (AID 1166).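 Also: cells grown under basal conditions without added stimulus; test concentration not given here.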 Conditions: RPMI8226 myeloma viability, higher = more signal.
A short description of assay [6]: basal HepG2 mitochondrial membrane potential changes, profiling panel, cell-based, JC-1 fluorescence, 24 h, 100 nL compound (AID 1167). Also: test concentration not given here. The settings on record: higher = more signal.
A short description of assay [7]: basal 3T3-L1 adipocyte mitochondrial potential changes, profiling panel, cell-based, JC-1 fluorescence, 3T3-L1 adipocytes, 24 h, 100 nL compound (AID 1168). Also: test concentration not given here. Conditions: JC-1 mitochondrial fluorescence, higher = more signal, called active from +8 up or from −8 down.
A short description of assay [8]: basal RPMI8226 mitochondrial membrane potential changes, profiling panel, cell-based, JC-1 fluorescence, 24 h, 100 nL compound (AID 1169). Also: test concentration not given here. The settings on record: RPMI8226 myeloma, JC-1 mitochondrial potential fluorescence, higher = more signal.
A short description of assay [9]: basal MM1S mitochondrial membrane potential changes, profiling panel, cell-based, JC-1 fluorescence, 24 h, 100 nL compound (AID 1170). Also: test concentration not given here. Conditions: higher = more signal.
A short description of assay [10]: A549 lung cancer cell viability effects, profiling panel, resazurin fluorescence, 24 h, PK04 Diversity Set (AID 1171). Also: test concentration not given here. The settings on record: higher = more signal, called active from +8 up or from −8 down. For orientation: Alamar Blue is a resazurin reagent that responds to reducing activity.
Assay [11] in a line: HepG2 liver cancer cell viability effects, profiling panel, resazurin fluorescence, 24 h, PK04 Diversity Set (AID 1172). Also: test concentration not given here. Conditions: higher = more signal.
A short description of assay [12]: basal S. cerevisiae growth modulation, no modifier, primary screen, OD600, strain BY4716, 24 h, basal condition (AID 1173). Conditions: OD600, 24 h, higher = more signal, called active from +8 up or from −8 down.
The nature of assay [13]: MM1S myeloma cell viability, profiling panel, resazurin fluorescence, basal, 24 h, PK04 Diversity Set (AID 1174).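 Also: MM1S multiple myeloma cell line; test concentration not given here.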 The settings on record: higher = more signal, called active from +8 up or from −8 down.
Assay [14] deals with Dihydroorotate dehydrogenase (quinone), mitochondrial (Plasmodium falciparum (isolate 3D7)) (UniProt Q08210). Put plainly: PfDHODH enzyme inhibitors, primary screen, biochemical, C-terminal His tag, absorbance 600 nm (AID 1175).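 Also: recombinant parasite enzyme with a five histidine tag at its C terminus; test concentration not given here.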 The settings on record: DCIP absorbance 600 nm, higher = more signal, called active from +8 up or from −8 down.
Assay [15] can be described thus: P. aeruginosa biofilm formation inhibitors, primary screen, strain PAO1, LB-PBS medium, absorbance 600 nm (AID 1176). Also: test concentration not given here. Conditions: P. aeruginosa PAO1 growth/biofilm, A600, 12 h; higher = more signal.
The nature of assay [16]: S. cerevisiae RM11-1a growth modifiers, primary screen, strain RM11-1a, OD600, basal, 24 h (AID 1177).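 Also: cultures grown under basal conditions with no added stressor; test concentration not given here.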 The settings on record: OD600, 24 h, higher = more signal, called active from +8 up or from −8 down.
The nature of assay [17]: E. coli acrAB mutant growth effects, primary screen, E. coli filamentation inducers, strain DRC39, OD650, 24 h (AID 1178).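 Also: growth measured as culture turbidity by optical density at 650 nm; test concentration not given here.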 Conditions: higher = more signal, called active from +8 up or from −8 down.
Assay [18] is described as follows: E. coli acrAB mutant growth effects, primary screen, E. coli filamentation inducers, strain DRC39, OD650, 48 h (AID 1179).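 Also: screen aims at cell division blockers that make cells filament.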 Conditions: E. coli DRC39 delta-acrAB growth, higher = more signal, called active from +8 up or from −8 down.
Assay [19] in a line: RPMI8226 myeloma cell viability, profiling panel, resazurin fluorescence, basal, 24 h, PK04 Diversity Set (AID 1180).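 Also: RPMI8826 multiple myeloma cell line at 5000 cells per well; test concentration not given here.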 Conditions: higher = more signal.
The target in assay [20] is E3 ubiquitin-protein ligase XIAP (Homo sapiens) (UniProt P98170). Kind of assay: XIAP binders, primary screen, biophysical, small-molecule microarray, fluorescence 635 nm (AID 1181).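 Also: score merges 667 nm emission and signal to noise over triplicate slides.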 Conditions: small-molecule microarray binding, higher = more signal.

Activity calls are given as the source filed them. Unless noted, no rule for the calls is given here.

Sequence of E3 ubiquitin-protein ligase XIAP (Homo sapiens) (P98170 whole entry, looked up): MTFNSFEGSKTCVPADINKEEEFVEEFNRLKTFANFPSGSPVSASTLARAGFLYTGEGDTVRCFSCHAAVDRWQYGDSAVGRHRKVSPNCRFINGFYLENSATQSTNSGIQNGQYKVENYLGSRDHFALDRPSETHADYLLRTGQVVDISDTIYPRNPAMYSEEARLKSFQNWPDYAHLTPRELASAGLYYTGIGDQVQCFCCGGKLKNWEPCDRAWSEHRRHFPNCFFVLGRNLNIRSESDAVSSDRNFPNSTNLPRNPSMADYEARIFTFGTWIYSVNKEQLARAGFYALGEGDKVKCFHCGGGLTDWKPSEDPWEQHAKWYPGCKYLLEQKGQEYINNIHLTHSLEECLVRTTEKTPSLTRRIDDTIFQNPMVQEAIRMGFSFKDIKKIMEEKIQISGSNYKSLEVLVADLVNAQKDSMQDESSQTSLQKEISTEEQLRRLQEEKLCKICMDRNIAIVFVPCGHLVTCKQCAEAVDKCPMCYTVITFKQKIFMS
Sequence of Dihydroorotate dehydrogenase (quinone), mitochondrial (Plasmodium falciparum (isolate 3D7)) (Q08210 whole entry, looked up): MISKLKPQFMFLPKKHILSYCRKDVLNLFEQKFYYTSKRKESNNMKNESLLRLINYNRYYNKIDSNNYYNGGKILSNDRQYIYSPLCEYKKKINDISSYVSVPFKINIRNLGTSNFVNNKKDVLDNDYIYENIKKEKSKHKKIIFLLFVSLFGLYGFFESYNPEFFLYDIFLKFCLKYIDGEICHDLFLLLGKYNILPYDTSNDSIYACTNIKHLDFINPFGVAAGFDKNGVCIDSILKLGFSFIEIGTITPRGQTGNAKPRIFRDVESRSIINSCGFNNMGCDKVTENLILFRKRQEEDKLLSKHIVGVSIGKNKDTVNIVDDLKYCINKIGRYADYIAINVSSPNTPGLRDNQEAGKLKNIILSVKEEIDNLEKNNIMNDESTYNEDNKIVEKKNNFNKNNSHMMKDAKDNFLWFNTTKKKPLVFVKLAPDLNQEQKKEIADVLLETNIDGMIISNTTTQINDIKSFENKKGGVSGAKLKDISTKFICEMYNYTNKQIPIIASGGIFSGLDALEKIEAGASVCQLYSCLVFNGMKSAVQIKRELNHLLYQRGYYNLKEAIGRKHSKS

As to `C[C@@H]1NC(=O)[C@@H](Cc2ccccc2)NC(=O)[C@@]23C(=O)N[C@@H](Cc4ccccc4)C2[C@H](C)[C@@]2(C)O[C@H]2C3/C=C/C/C=C\CNC1=O` (stereo not given in full), the z-score in assay [1] was -0.312; in [2], 0.599; in [3], -0.543; in assay [4], 0.18; in [5], -0.377; in [6], -1.36. Moreover, the z-score in assay [7] was -0.308 (inactive); in assay [8], -0.0163; in assay [9], 1.09; in assay [10], -0.879 (inactive); in [11], -1.2; in [12], 0.318 (inactive). Besides, the z-score in assay [13] was 0.0992 (inactive); in [15], 0.413 (inactive); in assay [16], 0.652 (inactive); in assay [17] it was -0.811 (inactive); in assay [18], -0.863 (inactive); in [19] it was 0.329. Further, the composite z-score was 0.0303 (inactive) in [14] and -0.0138 in assay [20].
With `COCCOC(=O)N1C(=O)[C@@]2(c3cc(C#CCCO)ccc31)[C@H](C(=O)Nc1nc3ccccc3s1)[C@H]1C(=O)O[C@H](c3ccccc3)[C@H](c3ccccc3)N1[C@@H]2c1ccc(O)cc1`, the z-score in assay [1] is -0.378; in assay [2], 0.274; in assay [3] it was 0.123; in assay [4], 0.0566; in assay [5] it was -2.06; in [6] it was 0.248. The z-score was 0.15 (inactive) in assay [7]; -0.314 in assay [8]; -0.471 in assay [9]; 0.771 (inactive) in assay [10]; -0.0461 in assay [11]; 1.26 (inactive) in assay [12]. Moreover, the z-score is -0.159 (inactive) in [13]; 0.325 (inactive) in assay [15]; 1.52 (inactive) in assay [16]; -0.356 (inactive) in assay [17]; -1.07 (inactive) in assay [18]; -0.358 in assay [19]. Besides, the results for the composite z-score in assay [14] and in [20] were 1.35 (inactive) and -0.105, respectively.
On to `COc1ccc([Si](C)(C)[C@@H]2[C@@H](CC(=O)N3Cc4ccccc4C[C@H]3CO)O[C@]3(C(=O)N(Cc4ccc(N5C(=O)c6cccc7cccc5c67)cc4)c4ccccc43)[C@H]2C)cc1`, for which the z-score was 0.396 in [1]; 0.885 in [2]; 0.355 in [3]; -2.78 in assay [4]; -0.705 in assay [5]; 1.15 in assay [6]. For the same compound, the z-score in assay [7] is -0.0452 (inactive); in [8] it was -0.0572; in [9], 0.893; in [10], -0.787 (inactive); in assay [11], -0.542; in assay [12], -0.551 (inactive). Moreover, the z-score is -0.717 (inactive) in assay [13]; 1 (inactive) in [15]; 1.15 (inactive) in [16]; 0.384 (inactive) in assay [17]; 0.403 (inactive) in assay [18]; -0.221 in assay [19]. Also, the composite z-score was -2.41 (inactive) in assay [14] and -0.0773 in assay [20].
On to `CN1C(=O)C2C=CC(C(O)c3cccn3C)N(Nc3ccc([N+](=O)[O-])cc3[N+](=O)[O-])C2C1=O` (stereo not given), for which the z-score is -0.49 in assay [1]; -1.35 in assay [2]; -0.678 in assay [3]; -2.1 in assay [4]; 0.16 in assay [5]; -1.58 in assay [6]. Also, the z-score is -1.16 (inactive) in assay [7]; 0.647 in assay [8]; -0.0962 in assay [9]; -1.03 (inactive) in [10]; -0.929 in assay [11]; 1.1 (inactive) in [12]. The z-score in [13] is -1.76 (inactive); in assay [15], 0.667 (inactive); in [16] it was 0.407 (inactive); in assay [17], -0.314 (inactive); in assay [18] it was -0.119 (inactive); in [19], -1.34. The composite z-score in assay [14] is -0.145 (inactive); in assay [20] it was -0.354.
Regarding `COc1ccc(C#Cc2ccc3c(c2)[C@]2(C(=O)N3)[C@H](c3ccc(OCCO)cc3)N3[C@H](c4ccccc4)[C@H](c4ccccc4)OC(=O)[C@H]3[C@@H]2C(=O)NC[C@H](O)c2ccccc2)cc1`, the z-score in [1] is 0.357; in assay [2], -0.177; in assay [3] it was 1.08; in assay [4], 0.373; in assay [5], -1.46; in assay [6], -1.04. In addition, the z-score was 4.7 (inactive) in assay [7]; -0.808 in [8]; -1.4 in assay [9]; 0.0652 (inactive) in assay [10]; 0.0814 in assay [11]; 3.07 (inactive) in assay [12]. For the same compound, the z-score in [13] was -0.883 (inactive); in [15] it was 2.34 (inactive); in assay [16], 4.84 (inactive); in [17], 0.595 (inactive); in assay [18] it was 0.863 (inactive); in assay [19], -1.08. The composite z-score in assay [14] was -18.4 (active); in assay [20], 0.18.
On to `NC(=O)NCC#Cc1ccc2c(c1)[C@]1(C(=O)N2)[C@H](C(=O)N2CCN(c3ncccn3)CC2)[C@H]2C(=O)O[C@H](c3ccccc3)[C@H](c3ccccc3)N2[C@@H]1c1ccc(O)cc1`, for which the z-score was 0.348 in assay [1]; -0.173 in assay [2]; -0.388 in assay [3]; -0.977 in [4]; 0.18 in assay [5]; -1.99 in assay [6]. Further, the z-score in [7] was -1.02 (inactive); in assay [8], -0.315; in assay [9], 0.247; in [10], -0.292 (inactive); in assay [11], -0.727; in assay [12] it was 1.14 (inactive). Moreover, the z-score in [13] is -0.234 (inactive); in [15] it was 1.16 (inactive); in assay [16], 0.939 (inactive); in assay [17], -0.192 (inactive); in assay [18], -0.15 (inactive); in assay [19], -1.36. The composite z-score in [14] was -2.21 (inactive); in [20], -0.0577.
Take `COC(=O)C(CC#Cc1ccc2c(c1)[C@]1(C(=O)N2)[C@H](c2ccc(O)cc2)N2[C@H](c3ccccc3)[C@H](c3ccccc3)OC(=O)[C@H]2[C@@H]1C(=O)NC[C@H](O)c1ccccc1)C(=O)OC`: the z-score is -0.857 in [1]; -0.909 in [2]; -0.045 in assay [3]; -1.58 in [4]; -1.83 in [5]; -2.42 in assay [6]. Besides, the z-score in assay [7] is -0.837 (inactive); in [8], -0.829; in [9] it was -0.633; in assay [10], -0.407 (inactive); in assay [11], -0.0495; in [12], 0.677 (inactive). In addition, the z-score is -0.275 (inactive) in [13]; 0.87 (inactive) in [15]; 0.379 (inactive) in assay [16]; 0.062 (inactive) in assay [17]; -0.138 (inactive) in assay [18]; -1.37 in assay [19]. For the same compound, the results for the composite z-score in [14] and in assay [20] were -3.93 (inactive) and -0.0013, respectively.
`COc1ccc(C(=O)Nc2ccc(CN3C(=O)[C@]4(O[C@H](CC(=O)N5Cc6ccccc6C[C@H]5CO)[C@@H]([Si](C)(C)c5ccc(OC)cc5)[C@@H]4C)c4ccccc43)cc2)cc1`: the z-score is -0.513 in assay [1]; 1.56 in assay [2]; 0.349 in [3]; -1.6 in assay [4]; -0.786 in [5]; 0.705 in assay [6]. Also, the z-score was -0.212 (inactive) in assay [7]; -0.7 in [8]; -0.911 in assay [9]; -1.96 (inactive) in assay [10]; -1.61 in [11]; 0.496 (inactive) in [12]. Moreover, the z-score was -1.13 (inactive) in assay [13]; 0.0002 (inactive) in assay [15]; 2.48 (inactive) in assay [16]; -1.14 (inactive) in assay [17]; -1.09 (inactive) in assay [18]; -0.839 in assay [19]. In addition, the composite z-score in assay [14] is -2.72 (inactive); in assay [20] it was -0.239.
Consider `C=CCNC(=O)[C@@H]1[C@H]2C(=O)O[C@H](c3ccccc3)[C@H](c3ccccc3)N2[C@H](c2ccccc2OCCO)[C@@]12C(=O)Nc1ccc(C#CCCO)cc12`, for which the z-score in assay [1] is -0.368; in [2], 0.953; in assay [3], 0.151; in assay [4], -0.66; in assay [5] it was -0.485; in assay [6] it was -0.699. The z-score was 0.959 (inactive) in assay [7]; -0.435 in assay [8]; -0.608 in assay [9]; 0.322 (inactive) in assay [10]; 0.282 in assay [11]; 0.634 (inactive) in assay [12]. Besides, the z-score was 0.373 (inactive) in [13]; 4.62 (inactive) in assay [15]; 1.96 (inactive) in assay [16]; -1.09 (inactive) in [17]; -2.17 (inactive) in assay [18]; -0.315 in assay [19]. The composite z-score in [14] is 1.22 (inactive); in assay [20], 0.0461.
